This note sets out measurements from PubChem BioAssay (NCI).

This is part of a sample that, as a whole, favours compounds with a hit. Of some 83,000 tested, about 20% had one in any assay.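 A percent growth of 40 corresponds to 60% growth inhibition; 0 means no net growth; -100 means all cells died. Active threshold: below 10.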 A number with no mark means an inactive call. Activity calls are given as the source filed them.

Some test systems named below: SR leukemia; RPMI-8226 leukemia; OVCAR-8 ovarian; OVCAR-5 ovarian; OVCAR-4 ovarian; IGROV1 ovarian; OVCAR-3 ovarian; HS 578T breast; NCI/ADR-RES ovarian; T-47D breast; BT-549 breast; MDA-MB-435 melanoma; SW-620 colon; MCF7 breast; HCT-116 colon; HCC-2998 colon; KM12 colon; SK-OV-3 ovarian.
Common to all, as to experiment: NCI-60 one-dose screen, 48 h (100 = growth as untreated, 0 = no growth, -100 = all killed)
Holding throughout (conditions): 10 µM

As to `C=CCOc1ccc2c(c1)CC[C@@H]1[C@@H]2CC[C@]2(C)C(=O)/C(=N/O)C[C@@H]12`, the growth with SR leukemia was 7.72% (active); in the test on RPMI-8226 leukemia, 20.2%; with OVCAR-8 ovarian it was 70.5%; in the test on OVCAR-5 ovarian, 44.7%; with OVCAR-4 ovarian, 8.34% (active); in the test with IGROV1 ovarian it was 0.671% (active). The growth in the test with OVCAR-3 ovarian was 75.6%; in the test with HS 578T breast, 35.4%; in the test on NCI/ADR-RES ovarian it was 57.6%; in the test with T-47D breast, 22.7%; in the test on BT-549 breast, 28.6%; in the test on MDA-MB-435 melanoma, 61.6%. Also, the growth with SW-620 colon is 42.5%; in the test with MCF7 breast, 44.2%; with HCT-116 colon, 12.2%; in the test on HCC-2998 colon, 27%; in the test with KM12 colon it was 61.6%.

In the case of `O=C1CC[C@@H](C(=O)N[C@H]2CSSC[C@@H](C(=O)N/C=C/c3ccc(O)cc3)NC(=O)[C@H](Cc3ccccc3)NC(=O)[C@@H]3CCCN3C(=O)[C@@H]3CCCN3C2=O)N1`, the growth in the test with SR leukemia is 99.1%; in the test with RPMI-8226 leukemia it was 96.1%; in the test with OVCAR-8 ovarian it was 100%; in the test with OVCAR-5 ovarian it was 102%; in the test on OVCAR-4 ovarian it was 112%; in the test with SK-OV-3 ovarian, 93.2%. The growth is 106% with OVCAR-3 ovarian; 94.4% in the test on HS 578T breast; 97.8% in the test on NCI/ADR-RES ovarian; 78.3% in the test on T-47D breast; 120% with BT-549 breast; 104% in the test on MDA-MB-435 melanoma. Further, the growth is 97.2% in the test with SW-620 colon; 96.8% in the test with MCF7 breast; 99.7% in the test with HCT-116 colon; 98.9% in the test on HCC-2998 colon; 97.9% in the test with KM12 colon.

Turning to `CC(=O)Nc1ccc(Sc2ccc(NC(C)=O)cc2)cc1`, the growth with SR leukemia was 92.9%; in the test with RPMI-8226 leukemia, 99%; in the test on OVCAR-8 ovarian, 94.7%; in the test on OVCAR-5 ovarian, 95.8%; in the test on OVCAR-4 ovarian, 102%; in the test on SK-OV-3 ovarian, 82%. Also, the growth in the test with OVCAR-3 ovarian was 102%; in the test on HS 578T breast, 104%; with NCI/ADR-RES ovarian it was 95.7%; with T-47D breast it was 70.6%; with BT-549 breast it was 95.5%; with MDA-MB-435 melanoma, 104%. The growth is 104% in the test with SW-620 colon; 97.7% with MCF7 breast; 98.5% with HCT-116 colon; 97.2% with HCC-2998 colon; 96.5% in the test on KM12 colon.

In the case of `COc1ccc(-c2ccc(-c3ccc(C(=N)N)c(F)c3)s2)cc1`, the growth with SR leukemia was -21.2% (active); in the test on RPMI-8226 leukemia, -65.6% (active); in the test on OVCAR-8 ovarian, -48.7% (active); in the test on OVCAR-5 ovarian, -91.7% (active); in the test with OVCAR-4 ovarian, -67.9% (active); in the test on IGROV1 ovarian it was -62.7% (active). Further, the growth is -96% (active) in the test on OVCAR-3 ovarian; -54.3% (active) with HS 578T breast; -51.3% (active) with NCI/ADR-RES ovarian; -64% (active) with T-47D breast; -91.7% (active) in the test with BT-549 breast; -79.5% (active) with MDA-MB-435 melanoma. The growth is -91% (active) in the test on SW-620 colon; -70.6% (active) in the test with MCF7 breast; -82.6% (active) in the test on HCT-116 colon; -83.9% (active) in the test with HCC-2998 colon; -94.9% (active) in the test with KM12 colon.

Take `Nc1nsc(C(=O)c2ccc(O)cc2)n1`: the growth with SR leukemia is 99.2%; in the test on RPMI-8226 leukemia it was 90.7%; in the test on OVCAR-8 ovarian, 91.1%; with OVCAR-5 ovarian, 93.6%; in the test on OVCAR-4 ovarian, 105%; with SK-OV-3 ovarian, 92.8%. For the same molecule, the growth is 95.2% in the test with OVCAR-3 ovarian; 98.1% in the test on HS 578T breast; 103% with NCI/ADR-RES ovarian; 94.2% in the test with T-47D breast; 102% with BT-549 breast; 104% with MDA-MB-435 melanoma. Further, the growth is 108% in the test with SW-620 colon; 99.3% with MCF7 breast; 94.8% with HCT-116 colon; 98.7% in the test with HCC-2998 colon; 100% in the test with KM12 colon.

For `CCOC(=O)/C(C#N)=C(/C)C1CC1`, the growth in the test with SR leukemia was 102%; with RPMI-8226 leukemia, 98.4%; in the test on OVCAR-8 ovarian it was 107%; in the test on OVCAR-5 ovarian it was 105%; with OVCAR-4 ovarian, 104%; with IGROV1 ovarian, 121%. Moreover, the growth with OVCAR-3 ovarian is 101%; in the test with HS 578T breast, 107%; with NCI/ADR-RES ovarian, 111%; in the test with T-47D breast, 103%; in the test on BT-549 breast it was 107%; with MDA-MB-435 melanoma it was 106%. The growth in the test with SW-620 colon is 108%; with MCF7 breast it was 101%; in the test on HCT-116 colon it was 110%; in the test on HCC-2998 colon, 112%; in the test on KM12 colon, 106%.

As to `CN(C)c1ccc2c(c1)OC(N)=C(C#N)C2c1ccc2c(c1)CCO2` (stereo not drawn), the growth is 38.2% with SR leukemia; 32.9% in the test with RPMI-8226 leukemia; 24.1% with OVCAR-8 ovarian; 57.2% in the test on OVCAR-5 ovarian; 48.3% with OVCAR-4 ovarian; 32.2% in the test with SK-OV-3 ovarian. In addition, the growth in the test on OVCAR-3 ovarian was -3.4% (active); in the test with HS 578T breast it was 23.1%; in the test on NCI/ADR-RES ovarian it was 3% (active); with T-47D breast, 66.8%; in the test with BT-549 breast it was 16.7%; in the test with MDA-MB-435 melanoma, 0.989% (active). Also, the growth in the test on SW-620 colon was 31.9%; with MCF7 breast, 16.9%; in the test on HCT-116 colon, 5.3% (active); in the test on HCC-2998 colon, 36.8%; in the test with KM12 colon it was 24.2%.

`CCOCC[P+](c1ccccc1)(c1ccccc1)c1ccccc1`: the growth is 21.4% in the test with SR leukemia; 1.2% (active) in the test on RPMI-8226 leukemia; 46.5% with OVCAR-8 ovarian; 76.2% in the test with OVCAR-5 ovarian; 36.4% with OVCAR-4 ovarian; 46.9% with IGROV1 ovarian. The growth with OVCAR-3 ovarian is 33.8%; in the test with HS 578T breast, 79.1%; in the test on NCI/ADR-RES ovarian, 100%; in the test with T-47D breast, 18%; in the test on BT-549 breast, 36.9%; with MDA-MB-435 melanoma it was 28.8%. The growth with SW-620 colon was 60%; in the test on MCF7 breast it was 31.1%; in the test with HCT-116 colon it was 38.1%; with HCC-2998 colon it was 31.7%; in the test on KM12 colon it was 25.8%.

In the case of `O=C1CC(c2cccc(-c3cccnc3)c2)=Nc2ccc(Br)cc2N1`, the growth in the test on SR leukemia is 51.1%; in the test on RPMI-8226 leukemia, 40.7%; in the test with OVCAR-8 ovarian, 17.2%; with OVCAR-5 ovarian, 91.5%; in the test with OVCAR-4 ovarian, -4.81% (active); in the test on SK-OV-3 ovarian it was 46.5%. Moreover, the growth is 45% in the test on OVCAR-3 ovarian; 27.9% in the test with HS 578T breast; 19% with NCI/ADR-RES ovarian; -11.6% (active) in the test with T-47D breast; -3.46% (active) with BT-549 breast; 43.5% in the test on MDA-MB-435 melanoma. For the same molecule, the growth with SW-620 colon is 81.8%; in the test with MCF7 breast it was 23.6%; in the test with HCT-116 colon, 23%; in the test with HCC-2998 colon, 74.8%; in the test with KM12 colon, 49.4%.
